Several values for one entry are separate records, joined by “and”; a condition that tells them apart may be missing. Equal entries are not always repeated. In all, about 320,000 compounds went through this assay and about 2,100 (0.66%) were called active. Not shown: some 53% with an inconclusive outcome. The call rests on the fitted dose curve; in most records, active means well fitted inhibition curve with a large enough effect in the signal ratio, with a control signal flat (not every such curve was filed as active); inconclusive means small, poorly fitted or top-dose-only effect, or effect the other way, or a change in a side signal; inactive means flat fitted curve, though single readings scatter; the % refers to the signal ratio. Shown is part of a subset that was picked to be rich in actives.
test: qHTS Assay for Lipid Storage Modulators in Drosophila S3 Cells; settings: BODIPY lipid droplet fluorescence, 18-24 h, cells fed with added oleic acid; cell number change: measured here: cell count max response; series mostly up to 46.1 µM; lipid storage change, negative = inhibition: at the top concentration;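 on cell number change: cells counted by Cell Tracker Red CMTPX staining in the red channel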; on lipid storage change, negative = inhibition: on the % scale 0 is the no-effect control and ±100 the full control effect
Procedure, shortened: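 Laser-scanning cytometry quantifies lipid droplet accumulation (500–530 nm total intensity; droplet/cell object ratio) in oleic acid-fed (400 uM added) Drosophila S3 cells treated with a concentration series. 20 uM Triacsin C defined 100% inhibition.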
Potency means the concentration at half of the fitted maximal effect.

Compound	lipid storage change, negative = inhibition	cell number change	Potency	outcome
O=c1c(Cc2c(F)cccc2Cl)c(O)ccn1C1CC1	14% (inactive)	4.74%	–	–
Cc1ccc2cc(CCNC(=O)c3ccc(S(=O)(=O)N4CCCCC4)cc3)c(=O)[nH]c2c1	20.6% [at 9.22 µM] (inactive)	17.8%	–	–
O=C(N/N=C/c1ccc([N+](=O)[O-])s1)c1ccccc1	–	–	–	inactive
Cc1nn(-c2ccc(F)cc2)c(C)c1CN1CCN(CCC(C)C)C(CCO)C1 (stereo not given)	3.51% (inactive)	12.5%	–	–
CCOC(=O)c1ccc(NC(=S)NNC(=O)c2cc(-c3cccnc3)nc3ccccc23)cc1	–	-10.9%	–	inactive
Cn1c(COc2ccc(Cl)cc2)nnc1SCC(=O)NC1CCCC1	–	17.9%	14.6 µM (active)	–
Cn1cccc1/C=N/NC(=O)CSc1nc2ccccc2[nH]1	15.8% (inactive)	5.5%	–	–
CCOC(=O)N1CCN(C(=O)C2CCN(c3nnc(-n4cccc4)s3)CC2)CC1	-7.26% (inactive)	29.4%	–	–
COc1cc(S(=O)(=O)N2CCC(c3nc4ccccc4s3)CC2)ccc1S(=O)(=O)N1CC(C)CC(C)C1 (stereo not given)	–	0.159%	–	inactive
COc1cc(/C=C2\C(=O)N(C)C(=S)N2C)ccc1O	2.76% (inactive)	-9.16%	–	–
COc1ccc(C)cc1NC(=O)C1CCCN(S(=O)(=O)c2cccc3nonc23)C1 (stereo not given)	18.1% (inactive)	–	–	–
O=C1/C(=C/c2cccs2)COc2ccccc21	-5.09% (inactive)	-6.21%	–	–
CCCCC1C(=O)CC[C@H]2[C@@H]1CC(=O)[C@@H]2C/C=C\CCCC(=O)O (stereo not given in full)	–	-6.62%	9.2 µM (active)	–
CC(NC(=O)c1cccc(N(C)C)c1)c1ccc(-n2ccnc2)cc1 (stereo not given)	–	–	–	inactive
O=C(O)c1ccccc1-n1cnnn1	-27.2% (inactive)	-10.9%	–	–
CCOc1ccc(CNC(=O)C2Cc3cc(S(=O)(=O)N4CCCCC4)ccc3N2C(C)=O)cc1 (stereo not given)	-7.83% (inactive)	8.5%	–	–
Cc1ccc(C(=O)Nc2ccc(C(=O)OCc3cc(=O)n4ccsc4n3)cc2)cc1	6.49% (inactive)	10.6%	–	–
O=C1CC(=O)N(CCc2ccccc2)C(=O)N1CCc1ccccc1	–	-9.18%	–	inactive
O=C(CSc1nnc2c(Cl)cc(C(F)(F)F)cn12)Nc1ccc2c(c1)OCO2	18.7% (inactive)	-8.45%	–	–
COC(=O)[C@@H](NC(=O)NC1CCCCC1C)C(C)C (stereo not given in full)	11.5% (inactive)	5.72%	–	–
O=C(CN1C(=O)S/C(=C/c2ccc(N3CCOCC3)cc2)C1=O)N1CCOCC1	–	13.3%	–	inactive
Cc1cccc([C@@H]2[C@@H]3C(=O)N(Cc4ccccc4)C(=O)[C@@H]3[C@]3(Cc4ccccc4)C(=O)N(c4ccc(C(F)(F)F)cc4)C(=O)N23)c1	21.6% (inactive)	5.02%	–	–

Compound	lipid storage change, negative = inhibition	cell number change	Potency	outcome
CCOC(=O)/C(=N/Nc1ccc(OC)cc1)N1CCCc2ccccc21	12% (inactive)	-4.8%	–	–
O=C(NCc1ccccc1)c1cc(-c2cccc(O)c2)on1	10.5% (inactive)	9.36%	–	–
C(C#CCCCCCCCCC[n+]1ccccc1)#CCCCCCCCCC[n+]1ccccc1	–	2.42%	13 µM (active)	–
COc1ccc(C2CC(=O)C3=C(C2)Nc2ccccc2N(C(=O)CCC(=O)O)C3c2ccc(F)cc2)cc1OC (stereo not given)	-11.3% (inactive)	-2.28%	–	–
Cc1c(CC(=O)N2CCC(C(N)=O)CC2)c(=O)oc2cc3c(cc12)CCC1(CCCCC1)O3	–	-23.7%	13 µM (active)	–
CN(C(=O)CSc1nc2ccccc2[nH]1)C1CCS(=O)(=O)C1 (stereo not given)	–	-2.26%	–	inactive
O=C(Nc1ccc(C2CC2(Cl)Cl)cc1)c1ccccc1Br (stereo not given)	20.5% (inactive)	13.5%	–	–
CCCc1cc(=O)oc2cc(C)cc(OCC(=O)NCc3ccccn3)c12	–	6.85%	11.6 µM (active)	–
Cc1cc(C)c(S(=O)(=O)N2CCN(C(=O)c3c(C)noc3C)CC2)c(C)c1	23.1% (inactive)	-0.389%	–	–
Cc1noc(C)c1COc1ccc(C(=O)O)cc1	3.4% (inactive)	4.42%	–	–
COc1ccc(C(=O)Nc2cc(OC)nc(OC)n2)cc1	5.74% (inactive)	-3.14%	–	–
Cc1ccc(S(=O)(=O)c2cc3c(=O)n4ccccc4nc3n(C3CCCC3)c2=N)cc1	–	-1.32%	–	inactive
CCN1CCc2c(sc(NC(=O)c3ccc4ccccc4c3)c2C(N)=O)C1	-25.3% [at 0.369 µM] (inactive)	-8.56%	–	–
O=C1NCCN1C(=O)c1cccc(Cl)c1	–	4.49%	–	inactive
COc1ccc(NC(=O)C2C3C=CC4(O3)C2C(=O)N(CCN2CCCCC2)C4C(=O)NC2CCCC(C)C2C)cc1 (stereo not given)	–	27%	0.92 µM (active)	–
CCOC(=O)c1oc2ccccc2c1COC(=O)CNC(=O)c1ccccc1	-1.38% (inactive)	-8.09%	–	–
CN(C(=O)C1CCOC1)c1nnc(-c2cnccn2)s1 (stereo not given)	-5.36% [at 9.22 µM] (inactive)	10.4%	–	–
COc1ccc(/C=C/c2nc(-c3ccccc3)cc(=O)[nH]2)cc1	-10.7% (inactive)	-10.9%	–	–
O=C(NN1C(=O)C2C3C=CC(C4CC34)C2C1=O)c1ccc(Cl)c(Cl)c1 (stereo not given)	–	1.92%	–	inactive
C[C@]12C=CC(=O)C=C1CC[C@@H]1[C@@H]2C(=O)C[C@@]2(C)[C@H]1CC[C@]2(O)C(=O)CO	–	21.3% and -3.16%	inactive	–
S=C1NCCOCCOCCOCCNC(=S)N2CCOCCOCCN1CCOCCOCC2	12.4% (inactive)	-2.24%	–	–
CC(=O)c1ccc(NC(=S)N2CCC(Cc3ccccc3)CC2)cc1	-2.69% (inactive)	-2.62%	–	–

Compound	lipid storage change, negative = inhibition	cell number change	Potency	outcome
CCOC(=O)c1cccc(NC(=O)c2ccc(NC(=O)C3CCCO3)cc2)c1 (stereo not given)	–	-4.84%	14.6 µM (active)	–
CCOc1ccc(Cn2nnc(C(=O)NCCc3ccc(Cl)cc3)c2N)cc1	–	1.29%	18.4 µM (active)	–
COc1ccc(C(=O)N2CCCC(C(N)=O)C2)cc1S(=O)(=O)N1CCOCC1 (stereo not given)	–	10.1%	–	inactive
CCOC(=O)C1CCN(C(=O)Cn2cnc3sc(C)c(S(=O)(=O)N4CCC(C)CC4)c3c2=O)CC1	–	14.4%	0.58 µM (active)	–
CC(C)Cc1nnc(NC(=O)C2=COCCO2)s1	3.82% (inactive)	-9.23%	–	–
CCCCc1ccc(CC(=O)Nc2cc(S(=O)(=O)N3CCOCC3)ccc2O)cc1	–	-16.2%	20.6 µM (active)	–
CCCCCOc1ccc(/C=C/C(=O)NCCc2nc3ccccc3[nH]2)cc1OC	–	-28.6%	13 µM (active)	–
CC(=O)N1CCc2cc(S(=O)(=O)CCC(=O)N3CCN(c4ccccn4)CC3)ccc21	11.4% (inactive)	3.02%	–	–
O=C(COC(=O)C1CC2C=CC1C2)NCc1ccccc1Cl (stereo not given)	10.6% (inactive)	9.83%	–	–
COc1ccc(S(=O)(=O)N(C(=O)c2ccncc2)c2ccc(OC(=O)c3ccncc3)cc2)cc1	–	-3.33%	–	inactive
CCC(C(=O)OCC(=O)N1C(C)CCCC1C)c1ccccc1 (stereo not given)	-24.9% (inactive)	-35.7%	–	–
Cn1c(N2CCN(C(=O)Nc3ccc(F)cc3)CC2)nc2ccccc21	-3.7% (inactive)	17.1%	–	–
O=C(C1CCC1)N1CCN(c2ccc(C(F)(F)F)cc2[N+](=O)[O-])CC1	–	4.32%	0.58 µM (active)	–
CCC1(c2ccc(F)cc2)NC(=O)N(CC(=O)N2CCOCC2)C1=O (stereo not given)	-5.08% (inactive)	-2.03%	–	–
c1ccc(C2CCC(N3CCC(N4CCCCC4)CC3)CC2)cc1 (stereo not given)	–	-17%	–	inactive
O=C(COc1ccc(Cl)cc1)N(Cc1ccco1)C1CCS(=O)(=O)C1 (stereo not given)	–	5.12%	–	inactive
CN(C)C(=O)NC(Nc1ccc(Cl)cc1Cl)C(Cl)(Cl)Cl (stereo not given)	–	–	–	inactive
CCOc1ccccc1N=NC1C(=O)N(C(N)=S)N=C1C (stereo not given)	-2.42% (inactive)	-0.35%	–	–
C=Cc1ccc(C(=O)N2CCCC(CCC(=O)N3CCN(c4ccccn4)CC3)C2)cc1 (stereo not given)	–	-2.91%	–	inactive
COc1ccc(S(=O)(=O)N2CCN(C(=O)C3CC3)CC2)cc1	-28.4% (inactive)	0.403%	–	–
CC(C)C(=O)N1CCN(c2ccccc2NC(=O)COc2ccccc2)CC1	9.3% (inactive)	-6.41%	–	–
O=C(c1cc(=O)c2cc(Cl)ccc2o1)N1CCN(Cc2ccccc2)CC1	11.7% (inactive)	10.7%	–	–

Compound	lipid storage change, negative = inhibition	cell number change	Potency	outcome
COc1cc(OC)c(C(=O)Nc2ccc(S(=O)(=O)N3CCCCC3)cc2)cc1OC	–	2.89%	6.51 µM (active)	–
CCCn1c(N)c(C(=O)CN(C)CC(=O)Nc2c(Cl)cccc2Cl)c(=O)[nH]c1=O	–	-5.76%	–	inactive
CCOc1cc(C(=O)N=c2sccn2C)ccc1OC(F)F	–	-22.3%	11.6 µM (active)	–
S=C(Nc1ccccn1)NC1CCCCC1	22.6% (inactive)	-4.33%	–	–
COc1ccccc1-c1cc(C(=O)N2CCc3ccccc3C2)c2ccccc2n1	–	-2.91%	–	inactive
CSS(=O)(=O)c1cccc2cccnc12	–	-61.8%	2.59 µM (active)	–
Cc1ccc(S(=O)(=O)N(C)/N=C/C=C/c2ccccc2)cc1	–	-10.7%	–	inactive
COc1cccc(OCc2cc(C(=O)N3CCC(c4ccncc4)CC3)no2)c1	–	–	4.11 µM (active)	–
COCCCNC(=O)COc1cc2c(c3oc(=O)c(C)c(C)c13)CCC(C)(C)O2	-1.02% (inactive)	14.5%	–	–
CN(C)S(=O)(=O)c1ccc2c(c1)nc(CCC(=O)NCc1ccc(Cl)cc1)n2C	-6.65% [at 9.22 µM] (inactive)	-1.78%	–	–
O=C(C1CCN(Cc2cccs2)CC1)N1CCN(Cc2ccc3c(c2)OCO3)CC1	2.29% (inactive)	20.4%	–	–
COc1cc(CNC2CCCCC2OC)cc(OC)c1OC (stereo not given)	-4.46% (inactive)	3.58%	–	–
Cc1cccc(C)c1NC(=S)N(CCN(C)C)Cc1cccs1	–	-10.3%	–	inactive
COc1ccccc1C1C(C#N)=C(N)N(c2cccnc2)C2=C1C(=O)CC(C)(C)C2 (stereo not given)	-0.0654% (inactive)	-3.09%	–	–
COc1ccc(C=O)cc1Cn1ccnc1C	-6.92% (inactive)	-21.5%	–	–
O=C1C(Cl)=C(Nc2ccc3cn[nH]c3c2)C(=O)c2ccccc21	–	-29.2%	5.8 µM (active)	–
CCOc1ccc(CO/N=C/c2c(C)[nH]c(=O)[nH]c2=O)cc1	-2.43% (inactive)	3.8%	–	–
COc1ccccc1NC(=O)C1=C(C)Nc2nc(CCCO)nn2C1c1ccc2c(c1)OCO2 (stereo not given)	–	-2.99%	–	inactive
CC(NC(=O)CC1Nc2ccccc2NC1=O)c1ccccc1 (stereo not given)	–	–	–	inactive
Cc1ccc(SCc2nc3ccccc3n2CC(=O)Nc2c(C)cccc2C)cc1	-6.68% (inactive)	5.98%	–	–
CCOC(=O)C(CCCOc1cccc(OC)c1)C(=O)OCC	0.495% (inactive)	-10.4%	–	–
CCc1ccccc1Nc1nn2c(=O)c3ccc(C(=O)NCc4cccs4)cc3nc2s1	-18.5% (inactive)	-9.06%	–	–
